High-throughput results (PubChem BioAssay)
Only some compounds are listed: those with a hit (about 0.99% of all), similar ones and a draw of the others.
NS1 inh: blocks influenza NS1 protein function | 270,000 compounds, 0.4% hits | Potency, µM (series often up to 46.1 µM), for inactives: at the highest dose activity, positive = more growth; further: potency means the concentration at half of the fitted maximal effect; actives are rising curves; nearly all actives have a fitted effect of over 50% in size
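OD600 was taken as the measure of yeast growth restored by compound in an NS1-expressing S. cerevisiae strain. Cells had been washed out of glucose medium and diluted 1:100 into galactose -URA medium, pH 6.0.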
AmpC detergent: inhibitors of E. coli AmpC beta-lactamase with detergent; P00811; AmpC hydrolysis of nitrocefin, absorbance 480 nm, 0.01% Triton; Potency, µM (series often up to 114 µM), for inactives: at the top dose activity change, negative = inhibition, usual class: inhibitors; 370,000 compounds, 0.041% hits; active means well fitted curve in the direction sought with a large enough effect; inconclusive means small, poorly fitted or top-dose-only effect, or another doubt; inactive means no such curve, though single readings can be large; an effect the other way counts as inactive or inconclusive;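 further: potency means the concentration at half of the fitted maximal effect; 0% = no-compound wells and -100% = no-enzyme wells; nearly all actives have a fitted effect of over 25% in size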
Target sequence (P00811 whole entry, looked up): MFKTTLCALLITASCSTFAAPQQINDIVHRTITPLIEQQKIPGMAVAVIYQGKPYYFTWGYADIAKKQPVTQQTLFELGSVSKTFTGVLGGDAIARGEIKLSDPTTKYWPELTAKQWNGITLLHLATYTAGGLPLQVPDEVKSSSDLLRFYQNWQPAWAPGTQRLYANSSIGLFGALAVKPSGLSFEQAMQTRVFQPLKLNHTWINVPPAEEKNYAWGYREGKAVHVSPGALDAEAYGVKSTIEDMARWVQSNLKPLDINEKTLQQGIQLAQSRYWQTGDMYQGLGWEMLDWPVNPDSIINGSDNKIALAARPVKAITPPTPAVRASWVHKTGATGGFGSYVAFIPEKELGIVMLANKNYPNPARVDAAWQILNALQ
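AmpC (5.3 nM in the dispensed reagent) in 20 mM phosphate pH 7.0 with 0.01% (detergent screen) or 0.0001% Triton X-100 was preincubated with compounds for 15 min at room temperature. Nitrocefin was then added from an 800 uM solution, and hydrolysis was followed at 480 nm.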
AmpC inh no detg: blocks E. coli AmpC beta-lactamase in detergent-free assay; AmpC nitrocefin hydrolysis, absorbance 480 nm, 0.0001% Triton; Potency, µM (doses to about 57.1 µM), for inactives: at the top dose activity change, negative = inhibition, most hits filed as inhibitors; 330,000 compounds, 0.52% hits; AID 485341; active means well fitted curve in the direction sought with a large enough effect; inconclusive means small, poorly fitted or top-dose-only effect, or another doubt; inactive means no such curve, though single readings can be large; an effect the other way counts as inactive or inconclusive;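 further: potency means the concentration at half of the fitted maximal effect; plate controls were no compound for no effect and no enzyme for full effect; nearly all actives have a fitted effect of over 20% in size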
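AmpC (5.3 nM in the dispensed reagent) in 20 mM phosphate pH 7.0 with 0.01% (detergent screen) or 0.0001% Triton X-100 was preincubated with compounds for 15 min at room temperature. Nitrocefin was then added from an 800 uM solution, and hydrolysis was followed at 480 nm.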
SARS PLP yeast: inhibitors of SARS-CoV papain-like protease in yeast; S. cerevisiae expressing SARS-CoV PLpro, growth rescue; Potency, µM (highest dose often 32.9 µM), without a hit: top-dose activity, positive = growth rescue, hits mostly activators; 330,000 compounds, 0.19% hits; AID 485353; further: potency means the concentration at half of the fitted maximal effect; 0% is about no effect; nearly all actives have a fitted effect of over 55% in size
AMA1-RON2 inh: AMA1-RON2 (P. falciparum) interaction inhibition. AlphaScreen AMA1-biotinylated RON2 peptide binding. Potency, µM (doses to about 58.2 µM), without a hit: top-dose activity change, negative = inhibition, usual class: inhibitors. 360,000 compounds, 0.2% hits; active means well fitted curve in the direction sought with a large enough effect; inconclusive means small, poorly fitted or top-dose-only effect, or another doubt; inactive means no such curve, though single readings can be large; an effect the other way counts as inactive or inconclusive;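 further: potency means the concentration at half of the fitted maximal effect; 0% = vehicle wells and -100% = peptide control; nearly all actives have a fitted effect of over 45% in size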
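AMA1 (3D7) with his tag at 25 nM final met compounds first, then biotinylated RON2 peptide at 25 nM; detection used donor plus acceptor beads, 10 µg/mL apiece, read by AlphaScreen after 30 min at room temperature.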
NS1 inh valid: validation of influenza NS1 protein function inhibitors; influenza NS1 function cell assay, 15-point titration; shares compounds with NS1 inh; AID 492980; activity change, negative = inhibition, % at 32.9 µM; 1,400 tested, under 10 active; further: 0% is about no effect
PR8 titer: reduces influenza A/PR/8/34 replication in MDCK cells; MDCK infected influenza A/PR/8/34, virus titer TCID50; active compounds read low; 95 compounds, 30% hits; shares compounds with NS1 inh; virus titer (log TCID50), log10 TCID50 at 5 µM; call rule not given here
Numbers without * were called inactive; u = inconclusive; x = no result shown; [ ] = dose if it differs, or a comment. Unless noted, the call rests on the fitted dose curve.

SMILES	NS1 inh	AmpC detergent	AmpC inh no detg	SARS PLP yeast	AMA1-RON2 inh	NS1 inh valid	others
O=C(Cn1cc2c(n1)CCCC2)N1CCc2ccccc21	5%	-10%	-23%	-26%	-6%	x
O=C(Cc1ccsc1-c1ccccc1)NO	u	5%	-17%	2%	-2%	8
Cc1ccc(C2CC(=O)C(C=NCCN3CCN(C(=S)Nc4ccccc4)CC3)=C(O)C2)cc1 (stereo not given)	-5%	1%	199%	-1%	57%	x
CN(C)c1cccc(C(=O)Nc2ccc(-c3nc4ccccc4s3)cc2)c1	x	7%	x	x	x	x
COc1ccc(-c2cc(C(C)=O)c(C)n2CCC(=O)NCc2ccc(F)cc2)cc1	x	7%	x	x	x	x
Cc1ccc([N+](=O)[O-])cc1NC(=O)C1CCCC1	-8%	-9%	-18%	-1%	6%	x
CCN(CC)C(=O)CSc1nnc(-c2ccccc2)n1N	6.3µM*	-10%	-7%	6%	1%	10
c1cc(N2CCCC2)ccc1C(c1nnnn1C1CCCCC1)N1CCOCC1 (stereo not given)	11µM*	u	107%	0%	-3%	5
O=C(/C=C/c1ccco1)NC(=S)Nc1cc(-c2nc3ccccc3s2)ccc1Cl	10µM*	u	-56%	-1%	6%	3
Cc1ccc(-n2nc(C(=O)N3CCN(c4cc(Cl)ccc4C)CC3)c(=O)n(C)c2=O)cc1	x	3%	x	x	x	x
O=C(NC1CCCc2ccccc21)c1cccc(S(=O)(=O)N2CCN(c3ccccc3)CC2)c1 (stereo not given)	11µM*	-4%	-13%	u	-8%	6
Cc1ccc(CCNC(=O)c2sc3nc4n(c(=O)c3c2C)CCCC4)cc1	x	-7%	x	x	x	x
CCc1ccc(NC(=O)CN(Cc2ccccc2)S(=O)(=O)c2ccc3nc(C)sc3c2)cc1	x	15%	x	x	x	x
O=C(Cc1ccc(Cl)cc1)Nc1ccc(N2CCN(C(=O)c3ccco3)CC2)c(Cl)c1	0.28µM*	u	-8%	-1%	-21%	u
CC1Cc2nc(SCC(N)=O)n(Cc3ccccc3)c(=O)c2S1 (stereo not given)	10%	5%	-22%	6%	-3%	x
COc1cc(/C=N/NC(=O)c2ccc3nc[nH]c3c2)cc(OC)c1OC	1%	-1%	-28%	0%	16%	x
Cc1ccc(-c2csc(NC(=O)CSC3=NCCS3)n2)cc1	3%	1%	-34%	-31%	7%	x
CCOC(=O)c1c(C)[nH]c(C(=O)CN2C(=O)NC(C)(c3ccc4ccccc4c3)C2=O)c1C (stereo not given)	u	u	11%	-3%	-13%	-6
O=C(Nc1nccs1)c1cn(-c2ccccc2)nc1-c1ccccc1	21%	-2%	-22%	u	-10%	x
O=C(Nc1nc2ccccc2s1)Nc1ccc(F)cc1F	3%	2%	-37%	12%	-2%	x
COC(=O)c1scc(-c2ccc(C)cc2)c1S(=O)(=O)Nc1ccc(OC(F)(F)F)cc1	x	11%	x	x	x	x
CCn1c(SCC(=O)Nc2ccc(C)cc2Br)nnc1-c1nonc1NC(C)=O	x	-6%	x	x	x	x
CCOc1cc2[nH]c(=O)n(CC3CCC(C(=O)NCCCOC)CC3)c(=O)c2cc1OCC (stereo not given)	8.9µM*	-15%	-1%	4%	-6%	9
Cn1c(SCC(=O)Nc2cccc3ccccc23)nc(O)cc1=O	3.5µM*	u	u	4%	3%	24
COc1ccccc1/C=N/NC(=O)c1[nH]c(C)c(C(=O)N/N=C/c2ccccc2OC)c1C	u	2%	-10%	-10%	10%	u
SMILES	NS1 inh	AmpC detergent	AmpC inh no detg	SARS PLP yeast	AMA1-RON2 inh	NS1 inh valid	others
CCOC(=O)c1sc(NC(=O)C2CC2)cc1C	-126%	-7%	-24%	-20%	-4%	x
CCCCC1=CC2=CC(=O)C(C)(OC(=O)CC)C(=O)C2=CN1CCOC (stereo not given)	u	-2%	43%	-3%	0%	8
Cc1[nH]n(-c2cccc3ccccc23)c(=O)c1/C=N/c1sc2c(c1C#N)CCC2	2.2µM*	2%	-25%	7%	-2%	-9	PR8 titer=8.5
Cc1cc(C)cc(NS(=O)(=O)c2ccc3[nH]cc(C(=O)N4CCc5ccccc54)c(=O)c3c2)c1	22µM*	-3%	-25%	-5%	-2%[2.32 µM]	11
CCc1ccc(-n2nc(C)c3c(C)cc(=O)n(CC(=O)N4CCCc5ccccc54)c32)cc1	x	28%	x	x	x	x
COC(=O)c1ccccc1NC(=O)C1CCCCC1C(=O)O (stereo not given)	5µM*	u	-6%	2%	-1%	3
CCOC(=O)c1c(C)[nH]c(C)c1S(=O)(=O)N1CCCC(C(=O)NCc2ccc(N(C)C)cc2)C1 (stereo not given)	x	-6%	x	x	x	x
CC(=O)Nc1ccc(/C(C)=N/Nc2nc(Nc3cccc4ccccc34)nc(N3CCOCC3)n2)cc1	4.5µM*	3%	96%	8%	10%	u
CC(=O)N1CCc2cc(CNS(=O)(=O)c3ccc(Cl)s3)ccc21	x	-7%	x	x	x	x
CCOc1ccc(CNC(=O)c2ccc3nc(Cc4ccc(OC)cc4)oc3c2)cc1OC	x	0%	x	x	x	x
COc1ccc(N2CCN(C(=O)c3cc4c(-c5ccccc5F)nn(C)c4s3)CC2)cc1	x	-6%	x	x	x	x
COc1ccc(-n2cc(-c3ccccc3)c3c(Nc4ccc(OC)c(OC)c4)ncnc32)cc1	x	1%	x	x	x	x
Cc1nc2nc(CSc3nnc(C)s3)cc(=O)n2[nH]1	7.9µM*	6%	5%	1%	-7%	3
Cc1c(Nc2nc3ccccc3nc2NS(=O)(=O)c2cccc(Cl)c2)c(=O)n(-c2ccccc2)n1C	8.9µM*	-1%	-10%	18%	44%	13
CCn1nc(C(=O)OCc2cccc(S(=O)(=O)N(C)C)c2)c2ccccc2c1=O	u	-3%	-9%	1%	-3%	u
Cc1cc(C)cc(NC(=O)C2CCN(S(=O)(=O)c3cn(C)cn3)CC2)c1	x	14%	x	x	x	x
Cc1nc2c(ccc3nc(NC(=O)c4ccc5c(c4)OCCO5)sc32)s1	u	-1%	6%	-8%	0%	-30
CCCC(=O)Nc1nc(-c2ccc3c(c2)OCCO3)cs1	-14%	u	11µM*	-12%	4%	x
